Results as given in PubChem BioAssay (NCI).
Compounds without any hit were thinned out: in the full panel of roughly 83,000, 20% have a hit.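 Treatment: one concentration, 48 hours, 96-well format. Scoring: percent growth, with anything below 10 considered active.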 Unmarked numbers belong to inactive results. The source made the active and inactive calls.

How the values were obtained:
Experiment in all cases: NCI-60 one-dose screen, 48 h (100 = growth as untreated, 0 = no growth, -100 = all killed)
Settings in all cases: 10 µM unless noted
[1] = tested on: DU-145 prostate
[2] = tested on: K-562 leukemia
[3] = tested on: MALME-3M melanoma
[4] = tested on: MDA-MB-231 breast
[5] = tested on: RXF 393 renal
[6] = tested on: SF-268 CNS
[7] = tested on: SF-295 CNS
[8] = tested on: SF-539 CNS
[9] = tested on: UACC-257 melanoma
[10] = tested on: M14 melanoma

Compound	growth [1] [%]	growth [2]	growth [3]	growth [4]	growth [5]	growth [6]	growth [7]	growth [8]	growth [9]	growth [10]
N=C(N)c1ccc(-c2cc(Cl)cc(Cl)c2)cn1	99.5	17.5%	95.8%	85.6%	41.5%	84.9%	98.2%	89.6%	102%	96.4%
Nc1cccc(-c2nc3sccn3c2-c2ccnc(NCCNS(=O)(=O)c3ccc(C(F)(F)F)cc3)n2)c1	43.4	47.2%	42.1%	46%	48.7%	35.5%	46.6%	32%	65%	53.6%
CCN1CCN(CC(=O)N2c3cccc4cccc(c34)N(C(=O)CN3CCN(CC)CC3)C2c2cn(-c3ccccc3)nc2-c2cccc([N+](=O)[O-])c2)CC1	28.3	-52.9% (active)	-91.3% (active)	-66.1% (active)	3.79% (active)	16.6%	-50.3% (active)	-89.2% (active)	-83.1% (active)	-81.6% (active)
COc1cc(NC(N)=NCCC(C)(C)c2ccc(C(F)(F)F)cc2)ncc1C#N	39.6	-18.1% (active)	-77.9% (active)	26%	33.4%	44.1%	25.9%	61.1%	-0.602% (active)	-73.7% (active)
Cc1cc(N/N=C/c2nc(-c3ccc(Br)cc3)oc2C)c2cc(Cl)ccc2n1	60.7	-17.6% (active)	55.6%	67.2%	85.5%	80%	101%	98.5%	95.6%	40.8%
COc1ccc(S(=O)(=O)NCCCNc2nccc(-n3ccc4cccnc43)n2)cc1	91.7	77.7%	121%	91.1%	95.5%	89.6%	94.7%	100%	111%	-14.4% (active)
CCCCCCCCCCCCCCCCCCNC(=O)[C@H]1CSC(c2cccs2)N1 (stereo not given in full)	53.3	-27.7% (active)	-78.4% (active)	-93.5% (active)	-90.9% (active)	-65.7% (active)	66.5%	-49.6% (active)	-17.7% (active)	-84.8% (active)
O=C1NN(C(=O)c2ccc(Cl)cc2)C(c2ccccc2)=N/C1=C\c1ccc(F)cc1	112	83.2%	85.6%	68%	84.2%	105%	72.9%	84.8%	102%	86.2%
O=C(CSc1nc2ccccc2[nH]1)c1ccc(N2CCOCC2)cc1	107	99.5%	100%	103%	98.1%	103%	96.8%	100%	102%	106%
CC(C)(C)n1cc(-c2ccnc(NCCCNS(=O)(=O)c3ccc(Br)cc3)c2)c(-c2cccc(O)c2)n1	43	-10.9% (active)	-2.04% (active)	8.91% (active)	20.8%	31.1%	12%	15.7%	9.16% (active)	5.23% (active)
CC(C)CSc1nc(NN)c(C#N)c(-c2ccc(F)cc2)n1	66.5	58.8%	95.5%	86.8%	79.3%	62.6%	44.7%	65.9%	105%	78.9%
COc1cccc(/C=C2\Oc3cc(OCCCN4CCCC4)ccc3C2=O)c1OC	106	73%	94%	97.2%	93.1%	91.9%	97.4%	94.6%	99.3%	91.5%
CCC(=O)Oc1ccc(/C(=C(/C)Cc2cccc(OC)c2)c2ccc(OCCN(C)C)cc2)cc1	93.3	-26.5% (active)	100%	88.2%	88.6%	86.3%	99.2%	90.3%	118%	31.8%
